# In PubChem BioAssay (NCATS):
# Inconclusive results are not listed. Entries that show only a call come without a potency. Calls of active or inactive are those of the source. Calls come from the whole dose curve; as a rule, active = well fitted curve in the direction sought with a large enough effect; inconclusive = small, poorly fitted or top-dose-only effect, or another doubt; inactive = no such curve, though single readings can be large; an effect the other way counts as inactive or inconclusive.
# Columns and labels:
# [1] = NS1 protein of Zika virus - qHTS assay to identify small molecule inhibitors in human HEK 293 cells (AID 1347053); conditions: HEK293 ZIKV MR766 infection, NS1 TR-FRET, 24 h; series mostly up to 46.1 µM; note: nearly all actives have a fitted effect of over 55% in size; note: potency is the fitted concentration of half-maximal effect
# How it was run: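 Compound-treated (1 h pre-infection) HEK 293 cells infected with ZIKV MR766, MOI = 0.5; after 24 h at 37 C, NS1 read by TR-FRET; data normalized to uninfected and infected controls.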
# [2] = qHTS of pediatric cancer cell lines to identify multiple opportunities for drug repurposing: Primary screen for TC32 cells (AID 1347089); conditions: TC32 Ewing sarcoma viability, CellTiter-Glo luminescence, 48 h; series mostly up to 45.8 µM; note: nearly all actives have a fitted effect of over 60% in size
# How it was run: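 qHTS, TC32, 48 h drug treatment, CellTiter-Glo luminescence as a proxy for metabolically active cells; primary top concentration 46 µM (MIPE 11-pt, NPC 8-pt); confirmatory 11-pt.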
# [3] = qHTS of pediatric cancer cell lines to identify multiple opportunities for drug repurposing: Primary screen for DAOY cells (AID 1347090); conditions: DAOY medulloblastoma viability, CellTiter-Glo luminescence, 48 h; series mostly up to 46 µM; note: nearly all actives have a fitted effect of over 55% in size; note: potency is the fitted concentration of half-maximal effect
# How it was run: (§1)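 Viability measured as metabolically active cells via CellTiter-Glo luminescence following 48 hours of compound exposure, 11-point dilutions in confirmatory testing. 500-1,000 cells/well plated 5 hours before dosing; controls were DMSO and 2.3 µM bortezomib.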
# [4] = qHTS of pediatric cancer cell lines to identify multiple opportunities for drug repurposing: Primary screen for SJ-GBM2 cells (AID 1347091); conditions: SJ-GBM2 viability, CellTiter-Glo luminescence, 48 h; series mostly up to 46 µM
# How it was run: as §1
Structure (SMILES),Potency [1],Potency [2],Potency [3],Potency [4]
CCCc1nc2c(C)cc(-c3nc4ccccc4n3C)cc2n1Cc1ccc(-c2ccccc2C(=O)O)cc1,inactive,inactive,inactive,
COc1cc(Oc2ccnc3cc(OC)c(OC)cc23)ccc1NC(=O)NC(C)c1nccs1 (stereo not given),inactive,inactive,inactive,
CC[C@@H](C)[C@H](NC(=O)[C@H](CC1CCCCC1)NC(=O)c1ccno1)C(=O)N1CCC2(CCc3ccccc32)CC1,inactive,inactive,inactive,
COc1ccccc1-c1cccc(-c2c(O)c3cc(C#N)c(Cl)cc3[nH]c2=O)c1,inactive,inactive,inactive,
OC[C@H](Cc1ccccc1)Nc1nc(Oc2ccc3c(c2)CCC3)nc2c1ncn2Cc1ccc(-c2ccccc2)cc1,4.18 µM (active),inactive,11.8 µM (active),
CCOc1ccn(-c2ccc(F)cc2)c(=O)c1C(=O)Nc1ccc(Oc2ccnc(N)c2Cl)c(F)c1,inactive,inactive,,
CNC(=O)c1ccc(C)c(-n2c(C)cc(OCc3ccc(F)cc3F)c(Br)c2=O)c1,inactive,inactive,inactive,
COCCNCCCn1c(C(=O)CF)c(-c2ccc(C)cc2)c2c(N)ncnc21,inactive,inactive,,
O=C1CCCC2=C1C(c1[nH]ncc1Cl)N=C(Nc1nc3ccccc3o1)N2 (stereo not given),inactive,inactive,inactive,inactive
CCC(C)n1ncn(-c2ccc(N3CCN(c4ccc(OC[C@H]5CO[C@](Cn6cncn6)(c6ccc(Cl)cc6Cl)O5)cc4)CC3)cc2)c1=O (stereo not given in full),inactive,inactive,,
CCOC(=O)N[C@@H]1CC[C@@H]2[C@@H](C1)C[C@H]1C(=O)O[C@H](C)[C@H]1[C@@H]2C=Cc1ccc(-c2cccc(F)c2)cn1,inactive,inactive,,
